# Screens from PubChem BioAssay.
# Cycloheximide cs = counter-screen hit for Shiga toxin inhibitors, cycloheximide; AID 2314; max response, %; cell reporter, cycloheximide protein synthesis inhibition counterscreen; hit rate 12% among 300,000; in the data active means max response mostly above about 13%, no sharp cut-off; inactive means mostly below about 14%; further: read at 38.3 µM for the half of the compounds with a filed dose; 0% is about no effect
# Shiga toxin inh = Shiga toxin inhibition. Vero cells, Shiga toxin protein synthesis inhibition reporter. inhibition, % at 38.7 µM. hit rate 9.2% among 290,000; in the data active means inhibition mostly above about 28%, no sharp cut-off; inactive means mostly below about 43%; further: 0% is about no effect
# NS1 inh = inhibitors of influenza NS1 protein function | Potency, µM (top dose mostly 46.1 µM), for inactives: at the top dose activity, positive = more growth | hit rate 0.4% among 270,000 | AID 2326; further: potency means the concentration at half of the fitted maximal effect; actives are rising curves; nearly all actives have a fitted effect of over 50% in size
#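 Compounds were scored for reversing the slow growth caused by influenza A NS1 in S. cerevisiae, measured by optical density at 600 nm. Assay medium contained 2% galactose at pH 6.0; NS1-free yeast of the same strain were the positive control.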
# SARS PLP yeast = inhibitors of SARS-CoV papain-like protease in yeast; S. cerevisiae expressing SARS-CoV PLpro, growth rescue; Potency, µM (series often up to 32.9 µM), for the others: at the highest dose activity, positive = growth rescue, hits mostly activators; hit rate 0.19% among 330,000; further: potency means the concentration at half of the fitted maximal effect; 0% is about no effect; nearly all actives have a fitted effect of over 55% in size
# Tb PYK inh = inhibitors of Trypanosoma brucei pyruvate kinase | Q57TT1 | TbPYK enzyme, Kinase-Glo Plus ATP luminescence, 45 min | Potency, µM (titrated, usually from 76.8 µM), for inactives: at the top dose activity, negative = inhibition, most hits filed as inhibitors | hit rate 0.12% among 410,000; active means well fitted curve in the direction sought with a large enough effect; inconclusive means small, poorly fitted or top-dose-only effect, or another doubt; inactive means no such curve, though single readings can be large; an effect the other way counts as inactive or inconclusive; further: potency means the concentration at half of the fitted maximal effect; on the % scale 0 is the no-effect control and ±100 the full control effect; nearly all actives have a fitted effect of over 50% in size
#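 Screened from lowest to highest concentration, compounds were pinned into TbPYK/substrate mixtures, and ADP (130 uM final) was added. Plates sat at room temperature for 45 min prior to Kinase-Glo Plus detection by luminescence.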
# LmPK inh = LmPK (Leishmania mexicana) enzyme inhibition; Q27686; purified LmPK, Kinase-Glo ATP luminescence, 1 h; Potency, µM (series often up to 57.5 µM), for the others: top-dose activity change, negative = inhibition, actives largely listed as inhibitors; hit rate 0.37% among 290,000; AID 1721; active means well fitted curve in the direction sought with a large enough effect; inconclusive means small, poorly fitted or top-dose-only effect, or another doubt; inactive means no such curve, though single readings can be large; an effect the other way counts as inactive or inconclusive; further: potency means the concentration at half of the fitted maximal effect; on the % scale 0 is the no-effect control and ±100 the full control effect
# Target sequence (Q27686 whole entry, looked up): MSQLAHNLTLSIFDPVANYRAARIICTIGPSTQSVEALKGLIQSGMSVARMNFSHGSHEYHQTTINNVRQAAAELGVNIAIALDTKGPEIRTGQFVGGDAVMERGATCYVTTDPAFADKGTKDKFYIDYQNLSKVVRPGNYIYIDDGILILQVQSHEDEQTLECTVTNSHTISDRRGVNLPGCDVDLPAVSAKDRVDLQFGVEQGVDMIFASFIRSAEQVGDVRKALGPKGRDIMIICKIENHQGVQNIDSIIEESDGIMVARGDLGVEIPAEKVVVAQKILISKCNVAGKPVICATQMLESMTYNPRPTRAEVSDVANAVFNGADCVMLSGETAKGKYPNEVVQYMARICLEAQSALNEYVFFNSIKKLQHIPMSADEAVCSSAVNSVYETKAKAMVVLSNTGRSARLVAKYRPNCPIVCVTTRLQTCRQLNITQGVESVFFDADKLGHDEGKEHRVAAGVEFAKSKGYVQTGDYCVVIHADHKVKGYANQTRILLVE
#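 Pyruvate kinase activity monitored as ATP production (luciferase luminescence). Conditions: 0.1 nM enzyme, 0.5 mM PEP, 0.1 mM ADP, 1 h, RT; normalized against uninhibited and no-enzyme wells.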
# * = called active by the depositor; u = inconclusive; x = no result given; + = active, no number; [ ] = dose if it differs, or a comment. This excerpt belongs to a sample that is enriched for hits. Unless noted, the call rests on the fitted dose curve.
SMILES,Cycloheximide cs,Shiga toxin inh,NS1 inh,SARS PLP yeast,Tb PYK inh,LmPK inh
Cc1ccc(S(=O)(=O)Nc2cccc(-c3cn4ccsc4n3)c2)cc1,9.6*,-3.6,7.4%,-5.2%,1.0%,-0.5%
COc1ccc(/C=C/C(=O)Nc2ccc3c(c2)CCC3)cc1OC,12.6,8.5,-14.2%,-40.8%,-4.0%,0.9%
Cc1nc2cnc(Oc3ccccc3)nc2n(CCC#N)c1=O,x,x,x,x,0.0%,x
COC(=O)c1sc(-c2ccc(Cl)cc2)cc1NC(=O)COCC(=O)O,-1.9,1.2,4.3%,1.5%,3.7%,0.8%
Cn1cc(/C=C(\NC(=O)c2ccccc2)C(=O)NCCN2CCOCC2)c2ccccc21,10.8,-0.9,6.3%,-4.6%,0.0%,-3.3%
Cc1cccc(OCC(=O)Nc2cccc(O)c2)c1,29.9*,+,-10.3%,0.6%,-7.3%,1.0%
O=C(CSc1nncc2ccccc12)N1CCOCC1,17.2*,37.1,6.6%,3.7%,3.9%,-1.0%
CC(C)(C)CN1CCNC(=O)C1CC(=O)NCCc1cnn(-c2ccccc2)c1 (centres undefined),11.9*,5.6,7.6%,-1.7%,-0.9%,2.6%
CCCC[C@@H](C)/C=C(C)/C=C(\C)C(=O)NC1=C[C@@](O)(/C=C/C=C/C=C/C(=O)NC2=C(O)CCC2=O)[C@@H]2O[C@@H]2C1=O,5.9,5.9,x,x,x,x
CC(=O)Nc1nc(C2COc3ccccc3O2)cs1 (centres undefined),32.5*,49.5*,1.6%,-8.4%,0.0%,-4.4%
CC1=C(C(=O)Nc2ccc(C)cc2C)C(c2sccc2C)n2ncnc2N1 (centres undefined),x,x,x,x,-6.0%,x
COc1ccc(-c2noc(CNS(=O)(=O)c3ccc(NC(C)=O)cc3)n2)cc1,-2.7,5.7,-4.0%,1.8%,0.9%,-1.2%
OC(c1cccc(Cl)c1)c1ncc(-c2ccc(Oc3ccccc3)cc2)[nH]1 (centres undefined),x,x,x,x,0.4%,x
O=C(O)c1ccccc1C(=O)Nc1ccc(-n2ccc(C(F)(F)F)n2)cc1,-1.7,1.6,-3.9%,-1.9%,8.1%,-5.5%
N#C/C(=C/c1ccc(N2CCCCC2)cc1)c1cccc(F)c1,36.4*,25.2,-11.4%,-16.4%,-8.3%,-10.2%
COc1ccccc1NC(=O)c1cc2ccccc2o1,39.2*,64.3*,-12.9%,-17.8%,-4.3%,-8.6%
COc1ccccc1N1CCN(C(=O)CSc2ncccc2-c2nc3ccccc3[nH]2)CC1,21.4*,14.5,-39.5%,6.6%,4.7%,-1.3%
CCn1c(-c2cc(-c3ccc(C)c(C)c3)nc3ccccc23)n[nH]c1=S,26.1*,81.0*,4.7%,-2.5%,x,-3.1%
O=C(/C=C/c1ccco1)NC(=S)Nc1cccc(C(=O)O)c1,22.8*,44.8*,10.2%,4.1%,-21.8%,9.5%
O=C1/C(=C/c2ccco2)Cc2ccccc21,54.1*,78.1*,-18.0%,-35.4%,-11.0%,-23.5%
Nc1nc(-c2ccc(Br)s2)c(Br)s1,37.9*,62.7*,-48.9%,-14.0%,-12.8%,3.7%
CC[C@@H]1/C=C(\C)C[C@H](C)C[C@H](OC)[C@H]2O[C@@](O)(C(=O)C(=O)N3CCCC[C@H]3C(=O)O[C@H](/C(C)=C/[C@@H]3CC[C@H](Cl)[C@H](OC)C3)[C@H](C)[C@@H](O)CC1=O)[C@H](C)C[C@@H]2OC,x,x,x,x,-7.3%,x
CN(C)c1ccc(C(=O)N/N=C/c2ccccn2)cc1,58.3*,74.6*,-11.3%,-1.7%,-9.7%,-0.4%
S=C(NCCc1ccccc1)NCC(c1ccco1)N1CCCCC1 (centres undefined),14.9*,9.0,2.0%,0.6%,-0.6%,0.5%
Cc1ccc(S(=O)(=O)Oc2ccccc2)cc1,x,x,x,x,-0.9%,x
SMILES,Cycloheximide cs,Shiga toxin inh,NS1 inh,SARS PLP yeast,Tb PYK inh,LmPK inh
CC(/C=N/NC(=O)c1nnn(-c2nonc2N)c1C(C)C)=C\c1ccco1,39.8*,4.7,-0.6%,-0.3%,0.0%,0.9%
CC(C)c1ccc2[nH]c3c(c2c1)[C@@H]1CCN2C(=O)CCC[C@H](C3)[C@H]12,22.3*,35.2*,-10.5%,-6.9%,-14.7%,3.7%
Cc1ccccc1CSCC(=O)NC(=O)NCc1ccco1,16.0*,11.9,-4.4%,-4.2%,-9.5%,3.7%
O=C(COC(=O)/C=C/c1ccccc1)NNC(=O)c1ccc([N+](=O)[O-])cc1,x,x,x,-1.9%,1.8%,x
CC(C)C(=O)Nc1ccc2nn(-c3ccc(F)cc3)nc2c1,28.4*,46.4*,-12.2%,-1.4%,-7.3%,-2.2%
N#C/C(=C(/O)CN1CCOCC1)c1nc(-c2ccccc2)cs1,-3.0,2.0,9.9%,2.2%,1.3%,-3.1%
Cc1cccc(-c2nc(CCNC(=O)COc3ccccc3)cs2)c1,x,x,x,x,0.0%,x
CCCC(=O)c1ccc(N2CCCCCC2)c(F)c1,39.9*,68.0*,-50.5%,-2.6%,1.3%,-8.5%
CC1CC(=O)c2cnc(NCc3ccco3)nc2C1 (centres undefined),15.9*,53.3,-5.0%,5.4%,40.2%,-2.9%
COc1ccc(NS(=O)(=O)c2ccc(C)c(NC(=O)CNC(=O)c3ccco3)c2)cc1,x,x,x,4.2%,0.8%,x
Nc1ccccc1SCC(=O)Nc1ccc2c(c1)OCCO2,36.7*,87.4*,1.8%,-4.0%,-10.2%,-5.5%
O=C(c1cccc(N2C(=O)C3CC=CCC3C2=O)c1)N1CCCc2ccccc21 (centres undefined),35.5*,74.5*,x,0.9%,-5.7%,-4.6%
CC1(C(=O)O)CCCN1C(=O)c1cccc2ccccc12 (centres undefined),x,x,x,x,-2.7%,x
CCCCC(=O)Nc1nnc(SCC(=O)Nc2ccc(OC)cc2)s1,41.1*,93.1*,-14.1%,-6.2%,-0.6%,1.8%
COc1cc(N2CCCC2)c(OC)cc1/C=C(/C#N)c1ccc(F)cc1,-1.1,11.7,2.5%,-5.9%,u,-3.4%
CCc1sc(NC(=O)CN2CCOCC2)nc1-c1ccccc1,-2.2,-4.1,-13.9%,-0.1%,-0.2%,-2.0%
O=C(/C=C/c1ccco1)NC(=S)Nc1nc(-c2ccc3ccccc3c2)cs1,-1.4,-7.6,17.6%,7.8%,-3.5%,-6.5%
N/C(=N\OC(=O)CCCOc1ccccc1)c1ccccc1,22.9*,13.5,-23.3%,-4.2%,-11.5%,-9.4%
O=Cc1ccc(N2CCCCC2)cc1,11.4,18.1,x,-3.7%,5.6%,2.4%
CCc1nonc1NC(=O)c1oc2cc(C)c(C)cc2c1C,25.1*,36.6,3.7%,u,0.0%,-2.1%
CC(=O)Nc1ccc2nc(-c3ccccn3)[nH]c2c1,45.6*,74.3*,-1.0%,-0.8%,-4.4%,-24.9%
C=C(c1ccccc1)c1ccc(N(C)C)cc1,1.7,41.3,2.1%,0.0%,-2.7%,0.5%
COc1ccc(CN2C(=O)N(c3ccc(C)cc3)C(=O)C2CC(=O)Nc2ccccc2)cc1OC (centres undefined),x,x,x,x,-11.2%,x
COCc1c(C(=O)N2CCc3ccccc32)oc2ccccc12,13.9,69.6*,-21.9%,-33.5%,5.9%,-3.4%
CCn1c(-c2cc(Cl)ccc2OC)n[nH]c1=S,-0.9,-7.5,1.3%,7.4%,11.2µM*,u
